Experiment [1] in a line: qHTS assay to identify small molecule inhibitors of chordoma cells - UCH-1 (AID 1259355). Also: nearly all actives have a fitted effect of over 55% in size. As to Potency: series mostly up to about 46 µM. The gist of the method:
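Luminescent ATP read-out (CellTiter-Glo, 30min at room temperature) measured viability of UCH-1 cells exposed for 48hr to test drugs at 15 concentrations, co-dosed with a five-agent combination of auranofin, camptothecin, doxorubicin, rubitecan and topotecan.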

The nature of experiment [2]: qHTS assay to identify small molecule inhibitors of chordoma cells - UCH-2 (AID 1259356). For orientation: In qHTS, concentration-response curves come from the screen itself.
The nature of experiment [3]: P-glycoprotein substrates identified in KB-8-5-11 adenocarcinoma cell line, qHTS therapeutic library screen (AID 1346987). Also: nearly all actives have a fitted effect of over 65% in size. The conditions noted are these: outcome: dose series up to 44.5 µM unless noted. In a few lines:
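KB-8-5-11, a colchicine-selected P-gp-overexpressing KB-3-1 subline, was grown without colchicine for the assay. Cells were seeded at 500 cells/well, dosed in concentration-response and incubated 72 h at 37 degree C, 5% CO2. Viability was read by CellTiter-Glo luminescence.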

Inconclusive results are not listed. Calls of active or inactive are those of the source. Calls follow the shape of the dose curve; as a rule, active = well fitted curve in the direction sought with a large enough effect; inconclusive = small, poorly fitted or top-dose-only effect, or another doubt; inactive = no such curve, though single readings can be large; an effect the other way counts as inactive or inconclusive.
Potency is read from the fitted curve at half-maximal effect.

`O=C(OC[C@H]1O[C@](O)(COC(=O)c2cccnc2)[C@@H](OC(=O)c2cccnc2)[C@@H]1OC(=O)c1cccnc1)c1cccnc1`: the Potency result in experiment [1], in experiment [2] and in experiment [3] was “inactive” throughout.
`CC(C)[C@@H]1CC[C@@H](C)C[C@H]1O`: the Potency entry in experiment [1], in experiment [2] and in experiment [3] was “inactive” throughout.
Turning to `NC[C@H]1O[C@H](O[C@H]2[C@H](O)[C@@H](O[C@H]3O[C@H](CO)[C@@H](O)[C@H](N)[C@H]3O)[C@H](N)C[C@@H]2N)[C@H](N)C[C@@H]1O`, the Potency entry in experiment [1], in experiment [2] and in experiment [3] was “inactive” in each case.
As to `COc1ccc(/C=C/C(=O)OCCC(C)C)cc1`, the Potency result in experiment [1], in experiment [2] and in experiment [3] was “inactive” each time.
As to `O=[N+]([O-])O[C@@H]1CO[C@H]2[C@@H]1OC[C@@H]2O`, the Potency result in experiment [1], in experiment [2] and in experiment [3] was “inactive” each time.
Take `CC1CC(O)CC(C)(C)C1` (stereo not given): the Potency entry in experiment [1], in experiment [2] and in experiment [3] was “inactive” each time.
On to `CC(C)[C@@H](N)C(=O)O`, for which the Potency result in experiment [1], in experiment [2] and in experiment [3] was “inactive” throughout.
With `Cc1cc(-c2ccc(N=Nc3c(S(=O)(=O)O)cc4cc(S(=O)(=O)O)cc(N)c4c3O)c(C)c2)ccc1N=Nc1c(S(=O)(=O)O)cc2cc(S(=O)(=O)O)cc(N)c2c1O`, the Potency in experiment [1] is 11.2 µM (active); in experiment [2] it was 8.2 µM (active); in experiment [3], 9.2 µM (active).
Turning to `CCCCCCCCCCCCCCCC(=O)OC[C@@H](O)[C@H]1OC[C@H](O)[C@H]1O`, the Potency entry in experiment [1], in experiment [2] and in experiment [3] was “inactive” in each case.
`CC/C(=C(/CC)c1ccc(OP(=O)(O)O)cc1)c1ccc(OP(=O)(O)O)cc1`: the Potency entry in experiment [1], in experiment [2] and in experiment [3] was “inactive” in each case.
As for `CC(=O)NCCCS(=O)(=O)O`, the Potency entry in experiment [1], in experiment [2] and in experiment [3] was “inactive” each time.
In the case of `[O]=[Bi][O]C(=O)[O][Bi]=[O]`, the Potency result in experiment [1], in experiment [2] and in experiment [3] was “inactive” throughout.
As for `CO[C@@H]1[C@H](OC(=O)/C=C/C=C/C=C/C=C/C(=O)O)CC[C@]2(CO2)[C@H]1[C@@]1(C)O[C@@H]1CC=C(C)C`, the Potency result in experiment [1], in experiment [2] and in experiment [3] was “inactive” throughout.
With `Cc1cccc(C)c1Nc1ncccc1C(=O)O`, the Potency result in experiment [1], in experiment [2] and in experiment [3] was “inactive” in each case.
On to `O=C(O)CCCC/C=C(\c1ccccc1)c1cccnc1`, for which the Potency result in experiment [1], in experiment [2] and in experiment [3] was “inactive” throughout.
On to `CC1(C)[C@@H]2CC[C@@]1(C)[C@H](OC(=O)CSC#N)C2`, for which the Potency entry in experiment [1], in experiment [2] and in experiment [3] was “inactive” each time.
On to `OCc1ccccc1`, for which the Potency entry in experiment [1], in experiment [2] and in experiment [3] was “inactive” in each case.
For `CC1CCCCN1CCCOC(=O)c1ccccc1` (stereo not given), the Potency entry in experiment [1], in experiment [2] and in experiment [3] was “inactive” throughout.
Turning to `Cc1cc(-c2ccc(N=Nc3ccc4c(S(=O)(=O)O)cc(S(=O)(=O)O)c(N)c4c3O)c(C)c2)ccc1N=Nc1ccc2c(S(=O)(=O)O)cc(S(=O)(=O)O)c(N)c2c1O`, the Potency result in experiment [1] and in experiment [2] was “inactive” in each case. In addition, the Potency in experiment [3] is 6.51 µM (active).
With `CC(=O)N[C@@H](C=O)[C@@H](O)[C@H](O)[C@H](O)CO`, the Potency result in experiment [1], in experiment [2] and in experiment [3] was “inactive” each time.
Turning to `C=C1c2c(Cl)ccc(O)c2C(O)=C2C(=O)[C@]3(O)C(O)=C(C(N)=O)C(=O)[C@@H](N(C)C)[C@@H]3[C@@H](O)[C@H]12`, the Potency entry in experiment [1], in experiment [2] and in experiment [3] was “inactive” throughout.
Turning to `CCC(Oc1ccccc1)C(=O)N[C@@H]1C(=O)N2[C@@H]1SC(C)(C)[C@@H]2C(=O)O` (stereo not given in full), the Potency result in experiment [1], in experiment [2] and in experiment [3] was “inactive” each time.
Consider `CCC(C)[C@@H](N)C(=O)O` (stereo not given in full), for which the Potency entry in experiment [1], in experiment [2] and in experiment [3] was “inactive” throughout.
For the compound `OCC(O)CO`, the Potency entry in experiment [1], in experiment [2] and in experiment [3] was “inactive” throughout.
`Nc1nc(=O)n([C@@H]2CS[C@H](CO)O2)cc1F`: the Potency entry in experiment [1], in experiment [2] and in experiment [3] was “inactive” each time.
